# Data from PubChem BioAssay (NCATS).
# Records with an inconclusive call do not appear. A call without a number means that no potency is given here. Values without a mark were called inactive. Active and inactive are the calls of the source. Calls come from the whole dose curve; as a rule, active = well fitted curve in the direction sought with a large enough effect; inconclusive = small, poorly fitted or top-dose-only effect, or another doubt; inactive = no such curve, though single readings can be large; an effect the other way counts as inactive or inconclusive.
# Experiments:
# [1] = target: Calcium and integrin-binding protein 1 (Homo sapiens) (UniProt Q99828); assay: Primary qHTS for Identification of Calcium Integrin Binding Protein 1 (CIB1) Competitor (AID 1508620); conditions: CIB1-GST / FITC-alphaIIb peptide fluorescence polarization; series mostly up to 57.7 µM;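 note: GST tagged CIB1 binding a fluorescein labelled alphaIIb integrin peptide tracer; top concentration of the series differs between compounds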
# Chain of Calcium and integrin-binding protein 1 (Homo sapiens) (Q99828 whole entry, looked up): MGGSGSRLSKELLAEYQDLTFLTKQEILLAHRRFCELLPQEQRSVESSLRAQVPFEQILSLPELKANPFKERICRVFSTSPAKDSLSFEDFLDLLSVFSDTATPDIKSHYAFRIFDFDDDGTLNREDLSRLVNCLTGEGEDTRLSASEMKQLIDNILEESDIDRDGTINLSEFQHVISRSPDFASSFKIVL
# Summary of the method: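 CIB1-GST (1 uM final) and compound incubated 15 min at room temperature before adding FITC-alphaIIb peptide tracer (100 nM final). Competition for binding read by fluorescence polarization (ex 480, em 540) after another 15 min at room temperature.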
# [2] = Primary qHTS for inhibitors of nuclear receptor binding SET domain protein 2 (NSD2) in an isogenic RCH-ACV NSD2 p.E1099K mutant (9B) (AID 1645876); conditions: RCH-ACV NSD2 E1099K (9B) viability, CellTiter-Glo, 72 h; series mostly up to 44.9 µM; note: nearly all actives have a fitted effect of over 70% in size
# [3] = Primary qHTS for inhibitors of nuclear receptor binding SET domain protein 2 (NSD2) in an RCH-ACV wild type WT cells (2C) (AID 1645877); conditions: RCH-ACV (leukaemia line) NSD2 WT (2C) viability, CellTiter-Glo, 72 h; series mostly up to 44.9 µM; note: nearly all actives have a fitted effect of over 70% in size; note: potency is the fitted concentration of half-maximal effect
Compound,Potency [1],Potency [2],Potency [3],"activity change, negative = viability loss [2]","activity change, negative = cell killing [3]"
CCOC(=O)C(CCc1ccccc1)NC(C)C(=O)N1Cc2ccccc2CC1C(=O)O (stereo not given),inactive,inactive,inactive,,
C[C@H]1[C@H](C)CC[C@]2(C(=O)O)CC[C@]3(C(=O)O)C(=CCC4[C@@]5(C)CC[C@H](O[C@@H]6O[C@@H](C)[C@H](O)[C@@H](O)[C@H]6O)C(C)(C)C5CC[C@]43C)[C@H]12 (stereo not given in full),inactive,inactive,inactive,,
O=C(OCC(O)CO[C@@H]1O[C@H](C(=O)O)[C@@H](O)[C@H](O)[C@H]1O)c1ccccc1 (stereo not given in full),inactive,inactive,inactive,,
COc1cc(/C=C/C(=O)O[C@H]2[C@@H]3C=CO[C@@H](O[C@@H]4O[C@H](CO)[C@@H](O)[C@H](O)[C@H]4O)[C@@H]3[C@@]3(CO)O[C@@H]23)ccc1O,inactive,inactive,inactive,,
C/C=C/C=C/C(O)=C1/C(=O)[C@]2(C)C(=O)[C@@](C)(O)[C@H]1[C@H]([C@@]1(C)OC(=O)C(C)=C1O)[C@H]2C(=O)CC/C=C/C,inactive,inactive,inactive,,
C=C1C[C@]23C[C@H]1CC[C@H]2[C@]1(C)CC[C@H](O)[C@@](C)(C(=O)O)[C@H]1[C@@H]3C(=O)O,inactive,inactive,inactive,,
C=C1CCC[C@]2(C)CC[C@@](O)(C(=C)C(=O)O)C[C@@H]12,inactive,inactive,inactive,,
COC(=O)C1=CO[C@@H](O[C@@H]2O[C@H](CO[C@@H]3O[C@H](CO)[C@@H](O)[C@H](O)[C@H]3O)[C@@H](O)[C@H](O)[C@H]2O)[C@@H]2C(CO)=CC[C@H]12,inactive,inactive,inactive,,
Nc1nc2c(nc(Sc3ccc(Cl)cc3)n2[C@@H]2O[C@@H]3COP(=O)(O)O[C@H]3[C@H]2O)c(=O)[nH]1,inactive,inactive,inactive,,
O=C(/C=C/c1ccc(O)cc1)OC[C@@]1(O)C=C[C@@H]2C(C(=O)O)=CO[C@@H](O[C@@H]3O[C@H](CO)[C@@H](O)[C@H](O)[C@H]3O)[C@@H]21,inactive,inactive,inactive,,
CC1(C)C(=O)N2c3ccccc3C(O)(CC(C(=O)O)n3cnc4ccccc4c3=O)C2N1O (stereo not given),inactive,inactive,inactive,,
C[C@@H]1O[C@@H](O[C@H]2[C@H](Oc3cc(O)c(C(=O)CCc4ccc(O)cc4)c(O)c3)O[C@H](CO)[C@@H](O)[C@@H]2O)[C@H](O)[C@H](O)[C@H]1O,inactive,inactive,inactive,,
CC1=C2CC(O)(C(C)(C)O)C(O[C@@H]3O[C@H](CO)[C@@H](O)[C@H](O)[C@H]3O)CC(C)C2CC1=O (stereo not given in full),inactive,inactive,inactive,,
CC1(C)CC[C@]2(C(=O)OC3OC(CO)C(O)C(O)C3O)CC[C@]3(C)C(=CCC4[C@@]5(C)C[C@@H](O)[C@H](OC6OC(C(=O)O)C(O)C(O)C6O)C(C)(C)C5CC[C@]43C)[C@@H]2C1 (stereo not given in full),inactive,,,-7.32% [at 9.23 µM],-10.4% [at 9.23 µM]
CC1=C2CC(=O)C(C)CC/C=C(\C)CC2OC1=O (stereo not given),inactive,inactive,inactive,,
C=C(C(=O)O)[C@@H]1CC[C@H](C)[C@@H]2CC(=O)C(C)=C2C1,inactive,inactive,inactive,,
O=C(/C=C/c1ccc(O)cc1)OC[C@H]1O[C@@H](O/C(=C\c2ccccc2)C(=O)O)[C@H](O)[C@@H](O)[C@@H]1O,inactive,inactive,inactive,,
OC[C@H]1O[C@@H](OCCc2ccccc2)[C@H](O)[C@@H](O)[C@@H]1O,inactive,inactive,inactive,,
CC(C)c1ccc2c(c1)[C@H](O)CC1[C@@](C)(C(=O)O)CCC[C@]21C (stereo not given in full),inactive,inactive,inactive,,
CCC/C=C1\OC(=O)C2=C1CCC(O)C2O (stereo not given),inactive,inactive,inactive,,
CC(NC(=O)CC(=O)O)C(=O)Nc1ccccc1C(N)=O (stereo not given),inactive,inactive,inactive,,
CC(C)C1NC(=O)C(CC2(O)c3ccccc3N3C(=O)C(Cc4ccccc4)NC32)NC1=O (stereo not given),inactive,inactive,inactive,,
C[C@@H]1C[C@@H](O)[C@@]2(CO)C(CO)=CCC[C@@H]2[C@@]12C[C@@H](c1ccoc1)OC2=O,inactive,inactive,inactive,,
CC1(C)CC[C@]2(C(=O)O)CC[C@]3(C)C(=CCC4[C@@]5(C)C(=O)C[C@H](O)[C@@](C)(CO)C5CC[C@]43C)[C@@H]2C1 (stereo not given in full),inactive,inactive,inactive,,
C[C@]12CC/C(=N\OCC(=O)O)C=C1CC[C@@H]1[C@@H]2[C@@H](O)C[C@@]2(C)[C@H]1CC[C@]2(O)C(=O)CO,inactive,inactive,9.16 µM (active),,
